The values below come from PubChem BioAssay AID720541 (National Center for Advancing Translational Sciences (NCATS), 2013).

Molecules are shown by their SMILES. In all, about 1,300 compounds went through this assay and about 420 (32%) were called active. Roughly 32% stayed inconclusive and do not appear here. The list shows a part of the results. Unmarked numbers belong to inactive results. The call rests on the fitted dose curve; in most records, active means well fitted inhibition curve with a large enough effect; inconclusive means small, poorly fitted or top-dose-only effect; inactive means no such curve, though single readings can be large or run the other way.
On the % scale 0 is the no-effect control and ±100 the full control effect; potency means the concentration at half of the fitted maximal effect.

The test has as its target C-terminal-binding protein 1 (Homo sapiens) (UniProt Q13363). Put plainly: qHTS for Inhibitors of the Phosphatase Activity of Eya2: Carboxyl-terminal binding protein (CtBP) Counterscreen for Cherry-picked Compounds. Further: nearly all actives have a fitted effect of over 65% in size. The conditions noted are these: purified protein-protein binding, AlphaScreen, 3 h; series mostly up to 46.1 µM; activity change, negative = inhibition: at the top concentration. In short, it runs like this: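 AlphaScreen using 25 nM GST-E1A with 25 nM CtBP-6xHIS; compounds at 2.5 nM–46 uM final, 2 h at room temperature, then donor/acceptor beads (20 ug/mL) for 1 h in the dark. Signal normalized to E1A peptide inhibitor (maximum inhibition) and DMSO.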
(In qHTS, concentration-response curves come from the screen itself.)
Turning to `CNc1c(Br)cc(C(O)C2=CCc3ccccc32)cc1Br` (centres undefined), the “activity change, negative = inhibition” value is -6.01%. Regarding `Cn1c(=O)n(CCO)c(=O)c2c1nc(Br)n2Cc1ccccc1`, the “activity change, negative = inhibition” value is 7.05%. For the molecule `Cc1cc(/C=C2\C=Cc3ccccc32)ccc1N(C)C`, the Potency is 8.49 µM (active).

On to `Cc1nn(C)c(Cl)c1CN1CCCC(CO)(Cc2cccc(Cl)c2)C1` (centres undefined), for which the “activity change, negative = inhibition” value was 2.96%. Still for that read-out and setting: under `COc1ccc(C(=O)CC(=O)Nc2ccc([N+](=O)[O-])cc2)cc1` stands -3.78%; under `Cc1cccc(S(=O)(=O)C(C#N)c2nc3ccccc3nc2N2CCOCC2)c1` (centres undefined), -9.38%. Still for that read-out and setting: under `N#C/C(=C\c1ccc(OC(=O)c2ccc(Br)s2)cc1)c1nc2ccccc2[nH]1` stands 2.83%. Regarding `O=C(CSc1ccc2nnc(-c3ccccn3)n2n1)Nc1ccccc1F`, the Potency is 7.57 µM (active).

Regarding `COc1cc(/C=C2\C(C)=C(C#N)c3nc(N)c(C#N)c(C)c32)ccc1OCC(=O)O`, the Potency was 8.49 µM (active). As to `Cc1nc([N+](=O)[O-])cn1CC(O)c1ccc2c(c1)OCO2` (centres undefined), the “activity change, negative = inhibition” value is -1.54%.

On to `CN1CCN(C(c2ccccn2)c2cc(Cl)c3cccnc3c2O)CC1` (centres undefined), for which the Potency was 1.51 µM (active). Turning to `COc1cc(NC(=O)c2ccccc2Cl)ccc1NC(=O)c1cccs1`, the “activity change, negative = inhibition” value was 5.26%.

Regarding `O=C(Cn1ccc(=O)[nH]c1=O)Nc1nccs1`, the “activity change, negative = inhibition” value was 2.11%. The same measure, in the same setting: the figure for `NC(=O)c1nc(C(=O)N2CCCCC2)c2ccccc2n1` is 4.22%; for `Cc1ccc(CNC(=O)c2ccc(-n3cccc3)cc2)cc1` it is 2.52%. As to `COc1ccc(Oc2nc(-c3ccccn3)ncc2OC)cc1`, the Potency is 10.7 µM (active). Turning to `COc1cccc(C2c3[nH]c4ccccc4c3CCN2Cc2cnn(C)c2)c1` (centres undefined), the “activity change, negative = inhibition” value is -26.5%. Regarding `CN(C)c1ccc(Sc2ccc3nc(N)nc(N)c3c2)cc1`, the Potency was 6.75 µM (active).

Consider `Cc1ccc(C(O)c2ncc(-c3ccc4ccccc4c3)[nH]2)cc1F` (centres undefined), for which the “activity change, negative = inhibition” value was -28.8%. Same read-out and setting: the figure for `Cc1ccc(C(=O)N2CCN(c3ccc(NC(=S)NC(=O)c4cccs4)cc3)CC2)cc1` is -26.7%; for `COc1cc(/C=C2\SC(=S)N(CCC(=O)Nc3cccc(O)c3)C2=O)cc(OC)c1OC` it is -14.7%. Consider `CN(C)CCNc1ccc2nnn3c4ccc(O)cc4c(=O)c1c23`, for which the Potency is 1.2 µM (active). In the case of `Oc1ccc(Cl)cc1CNc1cccc2cccnc12`, the Potency is 5.36 µM (active). In the case of `CCN(CC)c1ccc(/C=C2\CCC(/C=C(\C#N)C(=O)Nc3ccccc3F)=C2N2CCOCC2)cc1`, the Potency was 23.9 µM (active). With `Cc1cc(C(=O)CSc2nc(N)cc(N)n2)c(C)n1C1CC1`, the “activity change, negative = inhibition” value was -28.9%.

As for `COc1ccc(S(=O)(=O)N2CCN(C(=O)c3cc4c(s3)CCC4)CC2)cc1`, the “activity change, negative = inhibition” value is -5.73%. `N#Cc1c(N)n(-c2ccc(C(=O)O)cc2)c2nc3ccccc3nc12`: the Potency is 12 µM (active). `Cc1ccc(-c2csc(NC(=O)c3ccccc3F)c2C(=O)O)cc1`: the Potency was 9.53 µM (active). Turning to `CCC(C)C(CO)NC(=O)/C=C/[C@H]1O[C@@H](n2cnc3c(NC(=O)c4ccccc4)ncnc32)[C@H](O)[C@@H]1O` (some centres undefined), the “activity change, negative = inhibition” value was 2.64%. Same read-out and setting: the figure for `C[C@@]12CCC=C[C@H]1[C@H](c1ccc3ccccc3c1/C=C/c1ccccc1)N(Cc1ccccc1)C2=O` is -18.8%.

`CCOC(=O)N1CCN(S(=O)(=O)c2ccc(C(=O)NNc3nc4ccc(Cl)cc4s3)cc2)CC1`: the “activity change, negative = inhibition” value is -11.8%. Regarding `Nc1ccc2nc3c(=O)[nH]c(=S)[nH]c3nc2c1`, the Potency is 3.79 µM (active). For the molecule `CCOc1ccc(S(=O)(=O)N2CCN(C)CC2)cc1NC(=O)c1ccccc1F`, the Potency was 7.57 µM (active).

With `COc1ccc(/C=C/C(=O)Nc2ccc3nc4n(c(=O)c3c2)CCCC4)cc1`, the “activity change, negative = inhibition” value was -17.7%.

On to `COc1ccc(N2CCN(C(=O)CCC(=O)N3CC(C)Oc4ccc(C)cc43)CC2)cc1` (centres undefined), for which the “activity change, negative = inhibition” value was -26.2%. Consider `CCOC(=O)c1cc(-c2ccc(N3CCOCC3)cc2)nn1-c1ccccc1C(=O)O`, for which the “activity change, negative = inhibition” value was 1.17%. For the molecule `CC1(C)CC(=O)C=C(c2ccc(COC(=O)c3cc(F)cc(F)c3)cc2)C1=O`, the “activity change, negative = inhibition” value was -21.6%. For `CC(C)(C)NC(=O)c1cccc(NC(=O)c2ccc(NC(=O)c3ccco3)cc2)c1`, the “activity change, negative = inhibition” value was -15.5%.

On to `CCn1nc(C(=O)Nc2nc(-c3ccccn3)cs2)c2ccccc2c1=O`, for which the Potency was 3.79 µM (active). As for `CNc1cccc2c1C(=O)c1ccccc1C2=O`, the Potency is 2.39 µM (active). For the molecule `CN(C)c1ccc(C=C2C=Cc3ccccc32)cc1`, the Potency is 7.57 µM (active). As for `Cc1ccc(C(=O)N/C(=C\c2ccco2)C(=O)NCCCn2ccnc2)cc1`, the Potency is 3.79 µM (active). Take `CN(Cc1ccccc1F)c1nc(-c2cccnc2)nc2ccccc12`: the “activity change, negative = inhibition” value is -15.7%. Turning to `Cc1cc(/C=N/NC(=O)c2ccccn2)c(C)n1-c1cccc([N+](=O)[O-])c1`, the Potency was 15.1 µM (active). The same measure, in the same setting: under `O=C(NN1C(=O)/C(=C/C=C/c2ccco2)SC1=S)c1ccncc1` stands 12 µM (active). On to `COc1ccc(CC(=O)Nc2cccc(Cl)c2C)cc1S(=O)(=O)N1CCOCC1`, for which the “activity change, negative = inhibition” value was -0.0315%. On the same count and under the same terms, the figure for `CCN(CC)CCNC(=O)c1ccc(N)cc1` is 3.53%; for `O=C(CN1C(=O)c2ccccc2C1=O)Nc1nc(-c2cccc([N+](=O)[O-])c2)cs1` it is 2.24%. With `COc1ccc(C2c3[nH]c4ccccc4c3C[C@H]3C(=O)N(C4CCN(Cc5ccccc5)CC4)CC(=O)N23)cc1OC` (some centres undefined), the “activity change, negative = inhibition” value is -26.4%.
